HEK293 viab = GF-AFC viability counterscreen for inhibitors of alpha-synuclein gene (SNCA) expression. HEK-293-SNCA-luc viability, GF-AFC fluorescence, 24 h. Potency, µM (series often up to 57.1 µM), hits mostly cytotoxic. actives 0.12% (n = 150,000). AID 1671193, 2021; note: nearly all actives have a fitted effect of over 30% in size
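HEK-293-SNCA-luc cells (1500/well) plated 24 h, then exposed 24 h to a dilution series; GF-AFC added 30 min at 37C, fluorescence 405/540 nm; normalised to medium-only and DMSO wells, Hill fit.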
HEK cytotox = Cytotoxic Profiling in HEK 293 Cell Line of Diverse Libraries Using Quantitative High-Throughput Screening. HEK 293 viability, ATP luminescence (CellTiter-Glo), 48-72 h. Potency, µM (highest dose often 115 µM), usual class: inhibitors. actives 6.6% (n = 94,000). AID 1345083, 2018; note: nearly all actives have a fitted effect of over 60% in size
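Pintool-delivered compounds were incubated with HEK 293 cells (250 cells/well) at 37 degree Celsius for 48 or 72 hr. ATP-dependent luminescence (CellTiter-Glo) then reported remaining viable cells.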
hNpr1 antagonist = Natriuretic polypeptide receptor (hNpr1) antagonism - Primary qHTS. Atrial natriuretic peptide receptor 1 (Homo sapiens), P16066. HEK293 hNpr1 GloSensor cGMP, ANP-stimulated luminescence. Potency, µM (doses to about 46.3 µM), usual class: inhibitors. actives 1.6% (n = 76,000). AID 1347048, 2019; calls by dose curve; note: nearly all actives have a fitted effect of over 60% in size
Target sequence (P16066 whole entry, looked up): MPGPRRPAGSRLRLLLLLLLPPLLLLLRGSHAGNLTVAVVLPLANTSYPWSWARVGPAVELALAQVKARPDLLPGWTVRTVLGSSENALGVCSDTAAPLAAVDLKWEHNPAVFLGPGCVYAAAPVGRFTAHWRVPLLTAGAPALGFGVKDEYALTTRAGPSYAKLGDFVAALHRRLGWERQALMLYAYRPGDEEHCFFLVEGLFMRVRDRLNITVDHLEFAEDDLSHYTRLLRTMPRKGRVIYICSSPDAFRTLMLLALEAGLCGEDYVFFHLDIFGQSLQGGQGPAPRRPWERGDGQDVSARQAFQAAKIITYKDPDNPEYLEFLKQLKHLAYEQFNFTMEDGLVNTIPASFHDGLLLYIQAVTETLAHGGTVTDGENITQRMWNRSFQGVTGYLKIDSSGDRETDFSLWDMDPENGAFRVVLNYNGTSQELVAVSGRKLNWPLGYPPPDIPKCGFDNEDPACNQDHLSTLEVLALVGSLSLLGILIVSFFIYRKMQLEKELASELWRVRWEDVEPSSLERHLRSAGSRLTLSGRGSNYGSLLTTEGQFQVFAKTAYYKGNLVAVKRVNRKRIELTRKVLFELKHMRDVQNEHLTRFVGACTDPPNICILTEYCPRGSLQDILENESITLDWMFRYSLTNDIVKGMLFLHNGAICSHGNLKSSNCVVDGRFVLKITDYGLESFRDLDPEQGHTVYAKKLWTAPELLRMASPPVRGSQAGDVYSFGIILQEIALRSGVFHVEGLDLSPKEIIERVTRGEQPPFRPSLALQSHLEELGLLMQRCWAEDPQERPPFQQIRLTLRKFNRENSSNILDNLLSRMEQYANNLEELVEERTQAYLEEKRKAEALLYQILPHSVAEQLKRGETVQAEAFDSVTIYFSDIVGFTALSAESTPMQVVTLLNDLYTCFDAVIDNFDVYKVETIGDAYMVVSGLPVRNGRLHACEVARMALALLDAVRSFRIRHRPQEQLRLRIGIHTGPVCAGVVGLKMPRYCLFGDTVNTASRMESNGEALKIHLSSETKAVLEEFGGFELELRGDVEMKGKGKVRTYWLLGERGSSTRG
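Compound pre-incubated 30 min at room temperature on GloSensor-loaded HEK293 cells stably carrying hNpr1 and the pGS-40F cGMP biosensor. Stimulation uses hNppA at 0.1 nM final; luminescence is taken at baseline and 20 min post-agonist.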
SNCA expr inhib = Primary qHTS assay for inhibitors of alpha-synuclein gene (SNCA) expression | HEK-293 SNCA-luciferase knock-in, luminescence, 24 h | Potency, µM (titrated, usually from 57.2 µM), hits mostly inhibitors | actives 0.17% (n = 140,000); note: nearly all actives have a fitted effect of over 45% in size
NIH3T3 tox = Cytotoxic Profiling in NIH 3T3 Cell Line of Diverse Libraries Using Quantitative High-Throughput Screening | Potency, µM (doses to about 96.7 µM), usual class: inhibitors | actives 4.3% (n = 94,000) | AID 1345082, 2018 | NIH 3T3 viability, CellTiter-Glo ATP luminescence, 48-72 h; note: nearly all actives have a fitted effect of over 55% in size
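Mouse fibroblast NIH 3T3 cells, 400 per well, received compound via pintool and were incubated for 48 or 72 hr prior to CellTiter-Glo ATP luminescence measurement.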
Luciferase inh = Firefly luciferase inhibition profiling of diverse chemical library using quantitative high-throughput screening; Luciferin 4-monooxygenase (Photinus pyralis), P08659; Potency, µM (titrated, usually from 115 µM), actives largely listed as inhibitors; actives 2.5% (n = 76,000); purified P. pyralis luciferase, luminescence, biochemical; note: nearly all actives have a fitted effect of over 65% in size
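Biochemical qHTS: compound (6-point titration) added to 10uM D-luciferin plus 10uM ATP in Tris acetate pH 7.5 buffer with Mg, Tween-20 and BSA, then purified enzyme at 10nM; light output imaged.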
Hits are given with their value; 0 = inactive; ? = inconclusive; - = no result given; [ ] = remark or other dose. Most compounds without a hit are left out; they make up all but 7.4% or so of the library. Unless noted, calls come from the whole dose curve; as a rule, active = well fitted curve in the direction sought with a large enough effect; inconclusive = small, poorly fitted or top-dose-only effect, or another doubt; inactive = no such curve, though single readings can be large; an effect the other way counts as inactive or inconclusive.

SMILES	HEK293 viab	HEK cytotox	hNpr1 antagonist	SNCA expr inhib	NIH3T3 tox	Luciferase inh
COc1ccc(C(=O)N[C@@H]2C=C[C@@H](c3c(C)nn(-c4ccc(C)c(Cl)c4)c3C)C2)cc1	?	?	?	0	?	31.6µM
CCN1c2cc(C(=O)Nc3ccc(F)c(F)c3)ccc2C(=O)N2CCCCC21 (stereo unspecified)	0[12.5 µM]	40µM	0	0	?	0
COC(=O)N1CCN(C(=O)c2nc3cccnc3n(C3CC3)c2=O)CC1	0	0	-	0	0	-
Cc1ccccc1-c1nc2cnccn2c1NCCC(=O)N(C)Cc1ccccc1	0	0	0	0	0	0
Cc1cccc(OCCc2noc(C3CCCN(C(=O)c4ccoc4)C3)n2)c1 (stereo unspecified)	0	?	-	0	?	-
COc1cccc(CNC(=O)c2nc3cccnc3n(C3CC3)c2=O)c1	0	0	-	0	0	-
COCCCNC(=O)C1CCCN(c2nccc(Nc3ccccc3OC)n2)C1 (stereo unspecified)	0[12.5 µM]	0	-	0	0	-
Cc1nnc2ccc(N3CCCN(C(=O)c4ccccc4)CC3)nn12	-	0	-	-	0	-
O=C(Nc1ccccc1F)N1CCCN(CCn2nc3n(c2=O)CCCC3)CC1	-	0	-	-	0	-
CCNc1cc(N2CCC(CCC(=O)N3CCOCC3)CC2)ncn1	0	?	0	?	?	0
Cc1noc(C)c1-c1cc2c(cc(C)n2C)c(N2CCN(c3ccccn3)CC2)n1	0	63µM	0	0	45µM	0
Cc1ccc(S(=O)(=O)N2CCCC(Cn3cnc4cccnc43)C2)cc1F (stereo unspecified)	0	0	0	0	0	0
Fc1ccc2nc([C@H]3CCN(Cc4cccs4)C3)[nH]c2c1	0	70.8µM	?	0	?	39.8µM
O=C(c1ccc(F)c(Cl)c1)N1CCC2(CC1)CN(c1ccccc1)C2=O	0	89µM	0	0	40µM	0
CCCN(C)c1nccnc1OC1CCN(C(=O)C2CCOCC2)C1 (stereo unspecified)	0	0	0	0	0	40µM
CCOC(=O)c1ccc(NC(=O)N2Cc3[nH]cnc3C[C@H]2c2nc(C(C)C)no2)cc1	0	?	0	0	100µM	0
CC1=C[C@@H](CNC(=O)CCCC(=O)O)[C@H](C(C)C)C[C@H]1Cc1nc2ccc(Cl)cc2[nH]1	0	0	0	0	0	0
Cn1ncc2c(C(=O)NCCc3ccccc3F)cc(-c3ccsc3)nc21	0	0	-	0	0	-
COc1ccc(C(=O)N2CCc3ccc(C(=O)NCc4cccc(OC)c4)cc32)cc1	?	79µM	0	0	?	0
CC(C)CCN1CCOc2cc(C(=O)Nc3cccnc3)ccc2C1	0	112µM	0	0	0	0
Cn1ncc2c(C(=O)NCC(F)F)cc(-c3cccc(F)c3)nc21	-	56.2µM	-	-	?	-
Cc1cccc(N2Cc3c(NCCCc4ccccc4)ncnc3N(C)CC2=O)c1	0	?	-	0	45µM	-
O=C(Cc1ccc2c(c1)OCO2)N1CCOCC2(CN(Cc3cc(F)cc(F)c3)C2)C1	?	56µM	0	0	35µM	0
Cc1ccc2oc([C@H]3CCN(Cc4ccccn4)C3)nc2c1	0	?	0	0	?	?
O=C(NC1CCCC1)N1CCC(C(=O)N2CCC(c3nc4ncccc4[nH]3)CC2)CC1	0	0	-	0	0	-
SMILES	HEK293 viab	HEK cytotox	hNpr1 antagonist	SNCA expr inhib	NIH3T3 tox	Luciferase inh
Cc1noc(C)c1-c1ccc2c(n1)CN(Cc1ccc(C(F)(F)F)cc1)C(=O)CO2	0	?	0	0	?	0
CCc1nc2c(c(-c3ccc(O)cc3)n1)CN(C(=O)c1ccc(OC)cc1)CC2	0	?	-	0	0	-
CCN1C(=O)CN(C(=O)c2ccncc2)CC12CCOCC2	0	0	-	0	0	-
O=C1c2ccccc2-[n+]2ccc3c([nH]c4ccccc43)c21	?	-	-	3µM	-	-
Cc1noc(C)c1C(=O)N1CC(N2C(=O)c3c(c(C)nn3-c3ccccc3)C2C2CC2)C1 (stereo unspecified)	-	?	-	-	0	-
Cc1ncccc1-c1nc2cc(C(=O)NC3CC3)ccc2o1	0	?	-	0	89µM	-
Cc1noc(C)c1S(=O)(=O)N[C@@H]1C[C@H](Cn2cc(-c3cccnc3)nn2)[C@@H](O)[C@H]1O	0	40µM	0	0	22µM	0
c1ccc(-c2noc(-c3cncnc3N3CCSCC3)n2)cc1	0	44.7µM	0	?	0	?
CCN1c2cc(C(=O)NCCC3=CCCCC3)ccc2C(=O)N2CCCCC21 (stereo unspecified)	0[12.5 µM]	45µM	0	0	?	0
O=C(c1ccc(Cl)nc1)N1CCCC(c2nn(-c3ccccn3)c(=O)[nH]2)C1 (stereo unspecified)	0	0	-	0	0	-
CC1=C[C@@H](CNS(C)(=O)=O)[C@H](C(C)C)C[C@H]1Cc1nc2ccc(Cl)cc2[nH]1	?	100µM	?	?	?	0
CCCC1CN(Cc2ccccc2)[S+](=O)([O-])c2cccnc2O1 (stereo unspecified)	0	?	-	0	?	-
O=C(Nc1ccc(Cl)cc1)N1CCCN(c2ccc3nnc(C4CC4)n3n2)CC1	-	0	-	-	0	-
Cc1noc(C)c1-c1cc2c(cc(C)n2C)c(NCc2ccncc2)n1	0	?	0	0	?	0
O=[S+]([O-])(c1cccs1)N1CCC2(CC1)CC(Cc1ccccc1)=NO2	0	44.7µM	0	0	?	0
Fc1ccc2nc([C@H]3CCN(Cc4ncc[nH]4)C3)[nH]c2c1	0	?	0	0	?	0
O=S(=O)(c1ccccc1)c1nc(-c2ccc(F)cc2)oc1N1CCCCCC1	0	-	-	0	-	-
COc1cccc(CN2CCC(Cn3c(C)cnc3-c3ccccc3)CC2)c1OC	0	?	-	0	0	-
CN1c2cc(C(=O)Nc3cccc(OC(F)(F)F)c3)ccc2C(=O)N2CCCC21 (stereo unspecified)	0[12.5 µM]	?	0	0	35µM	0
CCCC(C)C(=O)N1CCc2[nH]nc(C(=O)NCCCc3ccccc3)c2C1 (stereo unspecified)	0	35µM	-	?	40µM	-
CC(C)CCN1CCOc2cc(C(=O)NCc3cccs3)ccc2C1	0	?	0	?	?	0
O=C(NC1CCNCC1)C1CCCN(c2nc(-c3ccccc3)nc3c2CCC3)C1 (stereo unspecified)	0	?	0	0	40µM	0
Fc1ccc(-c2cnc3n[nH]c(-c4ccccc4)c3n2)cc1	0	?	0	?	28µM	0

Screens: PubChem, National Center for Advancing Translational Sciences (NCATS)
